# Screens (PubChem BioAssay)
# Hits are enriched below; roughly 10% of the tested compounds scored in any of these assays.
# HEK cytotox = kills HEK 293 cells. HEK 293 viability, ATP luminescence (CellTiter-Glo), 48-72 h. Potency, µM (top dose mostly 115 µM), for inactives: at the highest dose activity change, negative = cytotoxicity, usual class: inhibitors. 94,000 compounds, 6.6% hits. AID 1345083; also: nearly all actives have a fitted effect of over 60% in size
#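 Cells seeded first (HEK 293, 250 cells/well), then compound added by pintool. Incubation ran 48 or 72 hr at 37 degree Celsius. CellTiter-Glo was added and luminescence imaged after 10 min at room temperature.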
# FLuc inh = Photinus pyralis luciferase inhibition | purified P. pyralis luciferase, luminescence, biochemical | AID 1347043 | 76,000 compounds, 2.5% hits | Potency, µM (top dose mostly 115 µM), most hits filed as inhibitors; also: nearly all actives have a fitted effect of over 65% in size
#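 Biochemical qHTS: compound (6-point titration) added to 10uM D-luciferin plus 10uM ATP in Tris acetate pH 7.5 buffer with Mg, Tween-20 and BSA, then purified enzyme at 10nM; light output imaged.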
# hNpr1 antagonist = human Npr1 receptor antagonism | P16066 | Potency, µM (doses to about 46.3 µM), without a hit: at the top dose activity change, negative = inhibition, most hits filed as inhibitors | 76,000 compounds, 1.6% hits | HEK293 hNpr1 GloSensor cGMP, ANP-stimulated luminescence; calls by dose curve; also: nearly all actives have a fitted effect of over 60% in size
#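 HEK293 cells stably expressing human Npr1 and cGMP GloSensor pGS-40F, loaded 2 h with 2% GloSensor reagent, given compound 30 min at room temperature. Luminescence read before and 20 min after 0.1 nM hNppA.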
# 3T3 cytotox = cytotoxic compounds in NIH 3T3 cells | NIH 3T3 viability, CellTiter-Glo ATP luminescence, 48-72 h | Potency, µM (highest dose often 96.7 µM), without a hit: at the highest dose activity change, negative = cytotoxicity, most hits filed as inhibitors | 94,000 compounds, 4.3% hits | AID 1345082; also: nearly all actives have a fitted effect of over 55% in size
#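 Viability of NIH 3T3 cells after 48 or 72 hr compound treatment at 37 °C was assessed by CellTiter-Glo, with luminescence imaged following a 10 min room-temperature step.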
# GPT2 inhibitor = blocks human glutamate pyruvate transaminase 2; Recombinant GPT2, coupled pyruvate oxidase/HRP Amplex Red fluorescence; Potency, µM (top dose mostly 57.7 µM), for inactives: at the highest dose activity change, negative = inhibition, most hits filed as inhibitors; AID 1671188; 100,000 compounds, 0.25% hits; Q8TD30; also: nearly all actives have a fitted effect of over 60% in size
# Target sequence (Q8TD30 whole entry, looked up): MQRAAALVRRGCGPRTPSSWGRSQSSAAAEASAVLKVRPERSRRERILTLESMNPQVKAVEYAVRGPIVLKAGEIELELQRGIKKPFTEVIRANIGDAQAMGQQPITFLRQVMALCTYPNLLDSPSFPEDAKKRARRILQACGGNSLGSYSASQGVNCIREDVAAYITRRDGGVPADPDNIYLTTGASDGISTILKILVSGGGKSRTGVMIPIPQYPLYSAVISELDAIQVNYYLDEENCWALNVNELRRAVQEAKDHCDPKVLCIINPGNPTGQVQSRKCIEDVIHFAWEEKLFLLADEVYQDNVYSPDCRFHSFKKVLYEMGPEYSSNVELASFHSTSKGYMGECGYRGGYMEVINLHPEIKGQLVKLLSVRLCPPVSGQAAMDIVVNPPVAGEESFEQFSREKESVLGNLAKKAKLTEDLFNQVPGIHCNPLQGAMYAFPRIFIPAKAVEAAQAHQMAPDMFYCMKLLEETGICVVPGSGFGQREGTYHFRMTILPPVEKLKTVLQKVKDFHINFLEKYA
#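 Inhibition is scored from Amplex Red fluorescence generated when pyruvate oxidase and HRP act on pyruvate released by GPT2. Reactions contain 10ng/uL enzyme, 250uM a-KG and 2mM L-alanine and run 30 min at room temperature.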
# * = called active by the depositor; i = inactive; ? = inconclusive; nt = not tested or not shown; [ ] = dose if it differs, or a comment. Unless noted, calls follow the shape of the dose curve; as a rule, active = well fitted curve in the direction sought with a large enough effect; inconclusive = small, poorly fitted or top-dose-only effect, or another doubt; inactive = no such curve, though single readings can be large; an effect the other way counts as inactive or inconclusive. % is scaled to controls: 0 for no effect and ±100 for the full control effect; potency is read from the fitted curve at half-maximal effect.
SMILES,HEK cytotox,FLuc inh,hNpr1 antagonist,3T3 cytotox,GPT2 inhibitor
O=C(NCc1cccnc1)c1nc(-c2cccc(C(F)(F)F)c2)c2cnccn12,?,i,5.3%,?,1.6%
COc1cc(-c2noc(-c3nc(-c4ccccc4F)no3)n2)cc(OC)c1OC,8.7%,i,-3.2%,i,i
Cc1noc(C)c1-c1cc(-c2ccccc2O)cn2cncc12,50.1µM*,i,-20.1%[70.6 µM],25.1µM*,-1.8%[88.5 µM]
CS(=O)(=O)c1ccc(CNC[C@H]2COCc3nc4cc(F)ccc4n32)cc1,?,i,-28.6%[70.6 µM],?,-6.7%[88.5 µM]
Cn1nccc1-c1cc2c(ccn2C)c(C(=O)NCc2cccnc2)n1,-26.9%[172 µM],i,2.6%[70.6 µM],28.2µM*,?
CC(=O)NCC(=O)N1[C@H]2CC[C@H]1c1cc(Nc3ncc(C(F)(F)F)c(NC4CCC4)n3)ccc12,nt,nt,nt,nt,i
Cc1cc(C)cc(NC(=O)c2ccc3c(c2)N(C)C2CCCCN2C3=O)c1 (centres undefined),?,?,-18.5%,?,i
O=C(N1CCCCCC1)C1(CCO)CC12CCOCC2 (centres undefined),i,i,6.6%,3.5%,-4.4%
COc1ccc(-c2nc(-c3c(C)noc3C)cc3c2cc(C)n3CCN(C)C)cc1OC,89.1µM*,i,-16.4%[70.6 µM],?,i
c1coc(-c2ccnc3nc(-c4cccs4)nn23)c1,-13.7%,i,6.2%,35.5µM*,i
COc1ccccc1CNC(=O)CN1CCCc2nc(C)ncc2C1=O,-3.5%,i,-12.5%,-12.4%,0.2%
Cc1ccc(-n2c(C3CCN(C(=O)c4ccco4)CC3)n[nH]c2=O)cc1,6.0%,i,2.2%,22.4µM*,3.9%
O=C(C1CCOCC1)N1CCC(c2noc(-c3ccccn3)n2)C1 (centres undefined),4.0%,i,-2.5%,2.8%,i
Cc1ccc(C2Cn3nnc(C(=O)N4CCC(C(=O)NCc5cccc(C)c5)CC4)c3CO2)cc1 (centres undefined),2.8%,?,-0.8%,i,i
Cc1ncsc1C1N(C2CCN(Cc3cn(C)c4ccccc34)CC2)C(=O)C12CCCC2 (centres undefined),79.4µM*,i,1.2%,-22.4%,-0.3%
CC1(COc2cccnc2)COc2ccc(C(=O)N3CC[S+](=O)([O-])CC3)cc2N1 (centres undefined),?,i,-15.4%[70.6 µM],-15.5%[138 µM],0.7%[88.5 µM]
CC(C)(C)CC(=O)N1CCN(c2nc(-c3ccccc3)nc3c2CCC3)CC1,0.5%,i,-1.4%,4.6%,-6.3%
Cc1ccc(CN2CCC3(CCNCC3)C2)c(Cl)c1Cl,?,i,1.7%,?,1.2%
C=CCN(C)C(=O)[C@@H](C)C1CC[C@@]2(C)Cc3sc(CSc4ccccc4)nc3[C@@H](C)[C@@H]2[C@H]1O (some centres undefined),-8.7%,i,-12.0%,-33.7%,-16.6%
Cc1ccc(CN2CCC(CNc3ccncn3)CC2)o1,1.9%,i,3.1%,1.0%,?
OC[C@@H]1CN(Cc2ccco2)C[C@H]1c1nc(-c2ccncc2)no1,?,?,-2.1%,-9.6%,i
O=C(c1ccco1)N1CC(Oc2ccc(-c3nc(-c4ccccc4)no3)cc2)C1,20µM*,?,?,28.2µM*,-16.5%
O=C1CCN(Cc2ccncc2)CCCC(C(=O)NCc2cccc(C(F)(F)F)c2)CCN1 (centres undefined),-5.7%,i,-0.5%,-9.9%,1.0%
O=C(c1cc2ccccc2[nH]1)N1CCCC2(C1)NC(=O)N(Cc1ccccc1)C2=O (centres undefined),?,i,-0.5%,-28.3%,4.8%
O=C(NC1CCN(c2ccnc3ccnn23)CC1)c1ccc(Cl)cc1,44.7µM*,nt,nt,?,-9.4%
CNC(=O)C1CCCN(Cc2cccc(-c3ccc(F)cc3F)c2)C1 (centres undefined),63.1µM*,nt,nt,?,i
CC(C)NC(=O)c1ccccc1OCC1CCCN(Cc2ccccn2)C1 (centres undefined),-10.1%,i,-0.3%,-2.8%,-1.5%
